Experimental data: paper PMC5540273 (PLoS ONE, 2017)

Experiments:
Conditions in all cases: concentration: 1 μM, replicates: in singlicate; n = 1
PDGFRB = test system: PDGFRB
PDPK1 = test system: PDPK1
PFTAIRE2 = test system: PFTAIRE2
PFTK1 = test system: T1, PFTK1
T1 construct: gene CDK14

PHKG1 = test system: PHKG1
PHKG2 = test system: PHKG2
PIK3C2B = test system: PIK3C2B
PIK3C2G = test system: PIK3C2G
PIK3CA = test system: PIK3CA
PIK3CB = test system: PIK3CB
PIK3CD = test system: PIK3CD
PIK3CG = test system: PIK3CG
PIK4CB = test system: T2, PIK4CB
T2 construct: gene PI4KB

PIKFYVE = test system: PIKFYVE
PIM1 = test system: PIM1
PIM2 = test system: PIM2
PIM3 = test system: PIM3
PIP5K1A = test system: PIP5K1A
PIP5K1C = test system: PIP5K1C
PIP5K2B = test system: PIP5K2B
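Note: KINOMEscan kinase panel screen.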

Structure (SMILES) | %Inh (PDGFRB) | %Inh (PDPK1) | %Inh (PFTAIRE2) | %Inh (PFTK1) | %Inh (PHKG1) | %Inh (PHKG2) | %Inh (PIK3C2B) | %Inh (PIK3C2G) | %Inh (PIK3CA) | %Inh (PIK3CB) | %Inh (PIK3CD) | %Inh (PIK3CG) | %Inh (PIK4CB) | %Inh (PIKFYVE) | %Inh (PIM1) | %Inh (PIM2) | %Inh (PIM3) | %Inh (PIP5K1A) | %Inh (PIP5K1C) | %Inh (PIP5K2B)
CCC(CC)(CC)n1cnc2c(N)ncnc21 [SKF-97620] | 0% | 0% | 0% | 0% | 0% | 0% | 0% | 9% | 6% | 27% | 22% | 5% | 40% | 33% | 0% | 6% | 5% | 30% | 9% | 0%
Nc1nc(-c2cccnc2)c(-c2ccnc3ccccc23)s1 [GW684083] | 28% | 0% | 16% | 27% | 14% | 0% | 0% | 0% | 0% | 0% | 0% | 0% | 0% | 12% | 0% | 0% | 0% | 25% | 58% | 0%
Cl.c1ccc(Cn2ccc3cc(Nc4ncnc5ccccc45)ccc32)cc1 [GW275568] | 35% | 22% | 28% | 29% | 0% | 23% | 31% | 3% | 14% | 0% | 0% | 21% | 24% | 0% | 27% | 1% | 23% | 0% | 34% | 6%
FC(F)(F)c1cc(Nc2nccc(-c3c(-c4ccc(Cl)cc4)nn4ncccc34)n2)ccc1Cl [GW829351] | 3% | 0% | 0% | 0% | 0% | 0% | 0% | 0% | 0% | 0% | 0% | 0% | 0% | 16% | 0% | 0% | 0% | 10% | 0% | 0%
Cc1ccc(O)cc1Nc1cc(C(F)(F)F)nc2ccc(-c3ccncc3)cc12 [GW630823] | 10% | 0% | 34% | 5% | 14% | 5% | 0% | 15% | 1% | 0% | 0% | 0% | 0% | 0% | 4% | 3% | 11% | 0% | 0% | 0%
CSc1nn2c(=O)cc(N3CCOCC3)nc2n1Cc1cccc(Cl)c1Cl [GSK2347225] | 24% | 0% | 45% | 20% | 0% | 0% | 80% | 33% | 15% | 100% | 85% | 56% | 0% | 37% | 8% | 0% | 0% | 0% | 27% | 4%
CC(C)(C)OC(=O)NC1CCCN(c2cc(-c3ccc4c(N)n[nH]c4c3)nc(N)n2)C1 (stereo not drawn) [GSK2286096] | 14% | 84% | 18% | 0% | 0% | 0% | 0% | 0% | 0% | 0% | 0% | 19% | 1% | 0% | 9% | 0% | 5% | 0% | 7% | 19%
Nc1n[nH]c2nnc(-c3ccccc3)cc12 [SB-517389] | 5% | 0% | 17% | 24% | 0% | 1% | 0% | 0% | 0% | 0% | 0% | 0% | 8% | 0% | 8% | 0% | 0% | 0% | 0% | 18%
Fc1ccc(Nc2nccc(-c3c(-c4ccc(Cl)cc4)nn4ncccc34)n2)cc1F [GW829058] | 44% | 12% | 4% | 10% | 7% | 0% | 6% | 29% | 25% | 50% | 54% | 18% | 32% | 20% | 31% | 11% | 24% | 13% | 54% | 14%
Nc1nc(-c2ccccn2)c(-c2ccnc3ccccc23)s1 [GW548057] | 23% | 0% | 9% | 29% | 0% | 6% | 0% | 0% | 7% | 14% | 0% | 10% | 0% | 33% | 0% | 0% | 0% | 54% | 87% | 14%
COC(=O)c1c(-c2ccccc2)c2cc(Cl)ccc2c(=O)n1Cc1ccc(S(C)(=O)=O)cc1 | 78% | 16% | 0% | 11% | 4% | 0% | 10% | 24% | 10% | 21% | 34% | 25% | 46% | 0% | 1% | 16% | 2% | 16% | 0% | 49%
FC(F)(F)c1ccc(-c2cc(-c3c[nH]nc3-c3ccccn3)ccn2)cc1 [GW599550] | 30% | 5% | 20% | 19% | 0% | 21% | 0% | 0% | 3% | 0% | 0% | 1% | 0% | 22% | 19% | 0% | 51% | 18% | 74% | 17%
Clc1ccc(-c2cc(-c3c[nH]nc3-c3ccccn3)ccn2)cc1 [GW681251] | 62% | 0% | 1% | 0% | 0% | 0% | 0% | 0% | 0% | 0% | 0% | 0% | 4% | 0% | 0% | 30% | 0% | 16% | 79% | 22%
CCc1nc(-c2cccc(C)c2)c(-c2ccnc(NC(=O)c3ccccc3)c2)s1 | 0% | 0% | 17% | 10% | 0% | 0% | 14% | 49% | 0% | 29% | 44% | 0% | 62% | 1% | 0% | 0% | 0% | 15% | 0% | 64%
Oc1ccc2ncnc(Nc3ccc(OCc4ccccc4)cc3)c2c1 [GI262866] | 21% | 0% | 13% | 29% | 0% | 0% | 0% | 0% | 0% | 0% | 5% | 0% | 1% | 0% | 0% | 0% | 33% | 0% | 19% | 19%
Cl.Cl.c1ccc(-c2cc3ccncc3cc2OC2CCNCC2)cc1 [GSK1122999] | 42% | 0% | 34% | 12% | 2% | 0% | 7% | 0% | 4% | 26% | 30% | 3% | 0% | 0% | 25% | 0% | 39% | 0% | 25% | 10%
Cc1cccc(-c2nc(Nc3ccc4[nH]nnc4c3)c3ccccc3n2)n1 [GW867587] | 0% | 0% | 0% | 0% | 0% | 0% | 0% | 0% | 0% | 0% | 0% | 0% | 0% | 13% | 17% | 0% | 2% | 27% | 0% | 0%
Cc1ccc(C)c(NC(=O)NCCNc2ccnc(Nc3ccc(F)cc3)n2)c1 [GSK1379878] | 6% | 0% | 10% | 0% | 0% | 0% | 0% | 0% | 0% | 0% | 0% | 0% | 0% | 0% | 0% | 0% | 0% | 41% | 48% | 15%
Nc1nccc2scc(-c3ccc4c(c3)CCN4C(=O)Cc3cc(F)ccc3F)c12 [GSK2587663] | 35% | 0% | 15% | 15% | 4% | 0% | 0% | 0% | 0% | 0% | 0% | 0% | 0% | 0% | 0% | 0% | 0% | 0% | 49% | 13%
CCc1nc(-c2cccc(N(C)S(=O)(=O)c3ccccc3)c2)c(-c2ccnc(Nc3ccc(N4CCN(C(C)=O)CC4)nc3)n2)s1 [GSK1645895] | 32% | 0% | 25% | 20% | 0% | 0% | 0% | 0% | 0% | 0% | 0% | 4% | 10% | 0% | 17% | 0% | 11% | 0% | 0% | 0%
CC(C)(C)c1ccc(-n2cnc3c(N)ncnc32)cc1 [SKF-97263] | 31% | 5% | 16% | 32% | 0% | 0% | 100% | 12% | 100% | 0% | 28% | 100% | 30% | 0% | 9% | 0% | 0% | 0% | 0% | 2%
